Measurements reported in PubChem BioAssay (NCATS).
Records with an inconclusive call do not appear. A call without a number means that no potency is given here. Activity calls are given as the source filed them. The call rests on the fitted dose curve; in most records, active means well fitted inhibition curve with a large enough effect; inconclusive means small, poorly fitted or top-dose-only effect; inactive means flat fitted curve, though single readings scatter.

Molecular target: Calcium and integrin-binding protein 1 (Homo sapiens) (UniProt Q99828)
Sequence (Q99828 whole entry, looked up): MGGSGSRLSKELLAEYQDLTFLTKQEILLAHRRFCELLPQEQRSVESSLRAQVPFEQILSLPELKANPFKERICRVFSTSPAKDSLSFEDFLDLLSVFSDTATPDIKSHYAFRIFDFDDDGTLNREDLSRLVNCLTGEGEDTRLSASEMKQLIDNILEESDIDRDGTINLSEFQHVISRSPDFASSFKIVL
Experiment: Primary qHTS for Identification of Calcium Integrin Binding Protein 1 (CIB1) Competitor (AID 1508620); further: top concentration of the series differs between compounds
Conditions: CIB1-GST / FITC-alphaIIb peptide fluorescence polarization; series mostly up to 114 µM
Outline: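 Fluorescence polarization competition: GST-tagged CIB1 (1 uM final) preincubated with compound 15 min at room temperature, then FITC-labelled alphaIIb peptide (100 nM final) added. After 15 min at room temperature, polarization read at Ex 480/Em 540.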

| SMILES | Potency |
| --- | --- |
| C=CC(C)(C)C12CC3C(=O)N4C(CC5(C(C)(C)C=C)c6ccccc6NC45)C(=O)N3C1Nc1ccccc12 (centres undefined) | inactive |
| COc1cc2nc(N3CCN(C(=O)c4ccco4)C4CCCCC43)nc(N)c2cc1OC (centres undefined) | inactive |
| CCC(C)C(=O)OC12C(OC(C)=O)C(C)C3(O)C(C=C(CO)CC4(O)C(=O)C(C)=CC43)C1C2(C)C (centres undefined) | inactive |
| C#CCCCn1cc(-c2cccc3c2N[C@H](C)CC(=O)N3)cn1 | inactive |
| CCCc1cc(C)[nH]c(=O)c1CNC(=O)c1cc(-c2ccnc(N3CCN(C)CC3)c2)cc2c1cnn2C(C)C | inactive |
| C=C[C@](C)(O)CC[C@H]1C(C)=CC(=O)[C@H]2C(C)(C)CCC[C@]12C | inactive |
| Cc1c(C(=O)Nc2ccc(N3CCC(N4CCOCC4)CC3)c(C#N)c2)cnn1-c1ccc(Cl)cc1 | inactive |
| O=C(/C=C/c1ccccc1O)O[C@@H]1O[C@H](CO)[C@@H](O)[C@H](O)[C@H]1O | inactive |
| O=C(Nc1ccccc1C(=O)Nc1ccc(CCO)cc1)c1ccc([N+](=O)[O-])cc1 | inactive |
| O=C(c1ccc(Cl)cc1)N1CCN(c2ccnc3cc(Cl)ccc23)CC1 | inactive |
| CC(=O)O[C@@H]1CC[C@@]2(C)C(CC[C@]3(C)C2[C@H](O)C=C2[C@H]4[C@@H](C)[C@H](C)CC[C@]4(C)CC[C@]23C)[C@@]1(C)C(=O)O (some centres undefined) | inactive |
| Cc1[nH]cnc1C[C@H]1CCc2c(C)c3ccccc3n2C1=O | inactive |
| C/C=C(\C)C(=O)OC1C=C(C)CC(OC(=O)c2ccc(O)cc2)C2C1(C)CCC2(O)C(C)C (centres undefined) | inactive |
| COc1ccccc1N1CCN(CC[C@@](C)(C(=O)C2CCCCC2)c2ccccc2)CC1 | inactive |
| CC(C)(C)c1ccc(-c2nc3c(N4CCN(Cc5ccc6nccnc6c5)CC4)cccc3[nH]2)cc1 | inactive |
| O=C(Nc1ccn(Cc2ccc(O)cc2C(F)(F)F)n1)c1c(F)cccc1F | inactive |
| CCOc1nc(NC(=O)Cc2cc(OC)ccc2OC)cc(N)c1C#N | inactive |
| CC(C)=CCC[C@](C)(O[C@@H]1O[C@H](CO[C@@H]2OC[C@@H](O)[C@H](O)[C@H]2O)[C@@H](O)[C@H](O)[C@H]1O)[C@H]1CC[C@]2(C)[C@@H]1[C@H](O)C[C@@H]1[C@@]3(C)CC[C@H](O[C@@H]4O[C@H](CO)[C@@H](O)[C@H](O)[C@H]4O)C(C)(C)[C@@H]3CC[C@]12C | inactive |
| COc1c(C)cnc(Cn2cc(C#CCC(C)(C)O)c3c(Cl)nc(N)nc32)c1C | inactive |
| Cc1cccc(N2CCN(C(=O)c3cc(S(=O)(=O)N(C)C)ccc3N3CCCC3)CC2)c1C | inactive |

| SMILES | Potency |
| --- | --- |
| C=C(C)C(=O)O[C@H]1/C(C=O)=C\CC/C(CO)=C/[C@H]2OC(=O)C(=C)[C@@H]2[C@@H]1OC | inactive |
| CC(C)c1cc2c(N3CCN(C4=NCC(C)(C)S4)CC3)ncnc2s1 | inactive |
| C=C1CC[C@@H]2[C@](C)(CO)[C@H](O)CC[C@@]2(C)[C@@H]1C/C=C1/C(=O)OCC1OC(=O)/C(=C/CO)C(O)C[C@@H]1C(=C)CC[C@@H]2[C@](C)(CO)[C@H](O)CC[C@]21C (some centres undefined) | inactive |
| CCC(C)C1NC(=O)C(Cc2ccccc2)NC(=O)C(CCCCCC(=O)C(O)CO)NC(=O)C2CCCCN2C1=O (centres undefined) | inactive |
| O=C(COc1ccc(C(=O)c2ccccc2)cc1)NC1CCN(Cc2ccccc2)CC1 | inactive |
| CCOC(=O)c1cnn(-c2ccccc2)c1NC(=O)c1cc2nc(-c3ccco3)cc(C(F)(F)Cl)n2n1 | inactive |
| CC(=O)OC[C@]12[C@H](OC(C)=O)[C@H](OC(=O)c3ccccc3)[C@@H]3[C@@H](OC(C)=O)[C@]1(OC3(C)C)[C@H](C)C[C@H](OC(C)=O)[C@@H]2OC(=O)c1ccccc1 | inactive |
| Cc1csc(N(C(=O)CSc2ccc(-c3ccccc3)nn2)C2CC2)n1 | inactive |
| CC(C)C(C)C(O)C1CC23CC(=O)C4(O)C(=C2CCC3C1C)C=CC1(O)CC(O)CCC14C (centres undefined) | inactive |
| CC(C)(C)OC(=O)c1ncn2c1C(C)(C)Nc1ccccc1-2 | inactive |
| CCOC(=O)N1c2ccc(C(F)(F)F)cc2C(N(Cc2cc(C(F)(F)F)cc(C(F)(F)F)c2)C(=O)OC)CC1CC (centres undefined) | inactive |
| CN1CCN(C2=Nc3ccccc3Nc3ccc(OS(=O)(=O)C(F)(F)F)cc32)CC1 | inactive |
| C=C1C(=O)O[C@@H]2C[C@H](C)[C@@H]3CC(=O)[C@H](O)[C@@]3(C)C[C@H]12 | inactive |
| C=C(C)C1CCC2(C(=O)O)CCC3(C)C(CCC4C5(C)C(C=O)C(O)C(C)(C)C5CCC43C)C12 (centres undefined) | inactive |
| Cn1ncc(Cl)c1-c1cc(C(=O)N[C@H](CN)Cc2ccc(F)c(F)c2)oc1Cl | inactive |
| COc1ccc(C#Cc2ccc(C(=O)N3CCC[C@@H](O)C3)c(F)c2)cc1 | inactive |
| OC(CC1c2ccccc2-c2cncn21)C1CCCCC1 (centres undefined) | inactive |
| CC1(NC(=O)c2ccc(C#Cc3cccc(F)c3)cn2)COC1 | inactive |
| CCCC(CCC)C(=O)NCc1ccc2c(cnn2-c2ccccc2OC)c1 | inactive |
